Among the data in PMC7862700, “An all-to-all approach to the identification of sequence-specific readers for epigenetic DNA modifications on cytosine” are binding signal values, retold here.

What all share (test): DAPPL (digital affinity profiling via proximity ligation, sequencing); 10 mM Tris-HCl pH 7.5, 50 mM NaCl, 1 mM DTT, 4% glycerol, room temperature, 30 min; GST-TFs on glutathione beads, 16-mer random dsDNA library, 0.1% formaldehyde crosslink after washing; high values mean tight binding
Assay [1] concerns the target T1, FLI1 (Homo sapiens, UniProt Q01543 1-452).
T1 sequence: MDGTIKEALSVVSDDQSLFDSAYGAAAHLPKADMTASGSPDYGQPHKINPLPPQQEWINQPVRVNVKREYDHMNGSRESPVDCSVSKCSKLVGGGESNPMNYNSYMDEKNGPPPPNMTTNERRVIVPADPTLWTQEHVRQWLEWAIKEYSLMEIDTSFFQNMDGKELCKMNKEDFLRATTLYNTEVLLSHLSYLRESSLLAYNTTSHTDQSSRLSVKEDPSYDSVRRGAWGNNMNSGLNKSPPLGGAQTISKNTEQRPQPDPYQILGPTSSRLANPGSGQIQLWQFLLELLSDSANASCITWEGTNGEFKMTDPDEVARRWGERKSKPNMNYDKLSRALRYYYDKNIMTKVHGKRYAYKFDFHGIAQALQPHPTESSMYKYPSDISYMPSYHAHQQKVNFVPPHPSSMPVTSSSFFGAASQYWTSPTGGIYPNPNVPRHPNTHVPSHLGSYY
The conditions noted are these: protein: recombinant; tags: N-terminal GST; dsDNA, one strand shown. An outline of the steps:
(§1)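 The binding signal reported is, for every hexamer, its read frequency for a factor over its read frequency for the tag-only sample. Reads came from pools of yeast-expressed, GST-fused human transcription factors on glutathione beads, barcoded with DNA and mixed with that sample, which were incubated with 200 nmole of a random double-stranded 16-mer DNA library in Tris/NaCl/DTT/glycerol buffer at room temperature for 30 min. After washing, the pools were crosslinked with 0.1% formaldehyde, proximity-ligated with BsaI/T4 ligase for 1 h at 37 °C, PCR-amplified and sequenced on an Illumina NextSeq500.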

The target in assay [2] is T2, ELK1 (Homo sapiens, UniProt P19419 1-428).
T2 sequence: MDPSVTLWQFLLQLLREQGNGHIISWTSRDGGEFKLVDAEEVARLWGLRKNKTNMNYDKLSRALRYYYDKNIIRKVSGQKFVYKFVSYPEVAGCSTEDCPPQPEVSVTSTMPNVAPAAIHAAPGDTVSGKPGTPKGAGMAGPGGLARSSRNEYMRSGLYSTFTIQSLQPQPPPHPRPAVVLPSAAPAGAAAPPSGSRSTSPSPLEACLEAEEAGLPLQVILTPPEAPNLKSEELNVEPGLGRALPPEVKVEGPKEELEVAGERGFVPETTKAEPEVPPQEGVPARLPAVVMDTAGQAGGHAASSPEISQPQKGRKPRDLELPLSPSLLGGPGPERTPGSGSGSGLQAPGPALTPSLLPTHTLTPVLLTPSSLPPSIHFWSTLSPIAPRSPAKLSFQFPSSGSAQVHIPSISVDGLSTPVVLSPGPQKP
The conditions noted are these: protein: recombinant; tags: N-terminal GST; dsDNA, one strand shown. In short, it runs like this: as §1

Assay [3] has as its target T3, GABPA (Homo sapiens, UniProt Q06546 1-454).
T3 sequence: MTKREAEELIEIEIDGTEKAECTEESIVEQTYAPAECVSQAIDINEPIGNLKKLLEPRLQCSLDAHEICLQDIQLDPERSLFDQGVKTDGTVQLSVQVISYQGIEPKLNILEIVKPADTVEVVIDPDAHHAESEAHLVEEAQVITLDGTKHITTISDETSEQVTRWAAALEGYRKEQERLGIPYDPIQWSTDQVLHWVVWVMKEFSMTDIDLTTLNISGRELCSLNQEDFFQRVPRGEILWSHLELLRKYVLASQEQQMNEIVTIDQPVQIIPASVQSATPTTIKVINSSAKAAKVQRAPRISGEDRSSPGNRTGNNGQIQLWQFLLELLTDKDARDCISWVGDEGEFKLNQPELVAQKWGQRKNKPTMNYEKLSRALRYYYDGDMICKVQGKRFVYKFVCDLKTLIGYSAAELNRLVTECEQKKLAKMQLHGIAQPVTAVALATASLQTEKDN
The conditions noted are these: protein: recombinant; tags: N-terminal GST; dsDNA, one strand shown. An outline of the steps: as §1

Assay [4] concerns the target T4, ERG (Homo sapiens, UniProt P11308 1-479).
T4 sequence: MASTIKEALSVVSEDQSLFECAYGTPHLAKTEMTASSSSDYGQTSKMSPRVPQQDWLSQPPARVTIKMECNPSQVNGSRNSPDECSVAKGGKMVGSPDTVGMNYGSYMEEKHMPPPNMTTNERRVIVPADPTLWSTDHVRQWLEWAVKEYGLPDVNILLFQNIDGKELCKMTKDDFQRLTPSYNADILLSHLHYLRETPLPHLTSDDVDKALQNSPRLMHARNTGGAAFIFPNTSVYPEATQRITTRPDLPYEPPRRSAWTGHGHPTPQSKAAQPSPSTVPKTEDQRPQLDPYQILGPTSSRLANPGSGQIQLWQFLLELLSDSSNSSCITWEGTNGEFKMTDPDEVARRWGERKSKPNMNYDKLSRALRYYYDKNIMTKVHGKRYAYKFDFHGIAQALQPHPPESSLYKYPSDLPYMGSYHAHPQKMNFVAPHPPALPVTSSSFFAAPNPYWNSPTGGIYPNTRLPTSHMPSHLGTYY
The conditions noted are these: protein: recombinant; tags: N-terminal GST; dsDNA, one strand shown. In short, it runs like this: as §1

For assay [5], the target named is ELF1 (Homo sapiens, UniProt P32519 1-619). The conditions noted are these: protein: recombinant; tags: N-terminal GST; dsDNA, one strand shown. An outline of the steps:
as §1

The target in assay [6] is T5, EHF (Homo sapiens, UniProt Q9NZC4 1-300).
T5 sequence: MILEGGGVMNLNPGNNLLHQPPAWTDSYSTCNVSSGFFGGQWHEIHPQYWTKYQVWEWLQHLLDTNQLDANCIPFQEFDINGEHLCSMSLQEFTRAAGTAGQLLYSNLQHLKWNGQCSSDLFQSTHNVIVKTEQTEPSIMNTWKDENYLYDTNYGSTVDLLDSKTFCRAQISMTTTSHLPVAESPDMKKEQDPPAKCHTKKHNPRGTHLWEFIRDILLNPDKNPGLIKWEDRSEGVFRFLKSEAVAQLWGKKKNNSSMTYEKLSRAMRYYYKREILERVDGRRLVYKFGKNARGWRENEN
The conditions noted are these: protein: recombinant; tags: N-terminal GST; dsDNA, one strand shown. In short, it runs like this: as §1

For assay [7], the target named is SPI1 (Homo sapiens, UniProt P17947 1-270). The conditions noted are these: protein: recombinant; tags: N-terminal GST; dsDNA, one strand shown. An outline of the steps:
as §1

The target in assay [8] is SPIB (Homo sapiens, UniProt Q01892 1-262). The conditions noted are these: protein: recombinant; tags: N-terminal GST; dsDNA, one strand shown. An outline of the steps: as §1
Assay [9] concerns the target T6, ELK3 (Homo sapiens, UniProt P41970 1-407).
T6 sequence: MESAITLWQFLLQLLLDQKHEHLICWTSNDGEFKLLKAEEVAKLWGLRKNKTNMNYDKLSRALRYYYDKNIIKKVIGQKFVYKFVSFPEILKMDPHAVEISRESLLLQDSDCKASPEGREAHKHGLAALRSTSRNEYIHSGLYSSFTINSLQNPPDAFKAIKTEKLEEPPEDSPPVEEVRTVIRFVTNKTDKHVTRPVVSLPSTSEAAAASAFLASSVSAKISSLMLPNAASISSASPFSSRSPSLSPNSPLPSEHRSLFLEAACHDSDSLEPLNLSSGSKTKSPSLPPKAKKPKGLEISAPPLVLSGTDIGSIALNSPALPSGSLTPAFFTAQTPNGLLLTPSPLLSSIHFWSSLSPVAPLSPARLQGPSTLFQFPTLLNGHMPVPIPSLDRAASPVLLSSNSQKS
The conditions noted are these: protein: recombinant; tags: N-terminal GST; dsDNA, one strand shown. In short, it runs like this: as §1

Assay [10] deals with T7, FEV (Homo sapiens, UniProt Q99581 1-238).
T7 sequence: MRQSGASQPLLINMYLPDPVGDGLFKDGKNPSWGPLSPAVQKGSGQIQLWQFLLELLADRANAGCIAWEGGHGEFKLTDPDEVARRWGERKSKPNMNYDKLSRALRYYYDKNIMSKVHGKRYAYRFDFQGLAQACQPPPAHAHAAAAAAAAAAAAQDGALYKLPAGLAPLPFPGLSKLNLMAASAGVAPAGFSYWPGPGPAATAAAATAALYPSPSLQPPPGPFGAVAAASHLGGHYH
The conditions noted are these: protein: recombinant; tags: N-terminal GST; dsDNA, one strand shown. An outline of the steps: as §1

In assay [11] the target is ETV5 (Homo sapiens, UniProt P41161 1-510). The conditions noted are these: protein: recombinant; tags: N-terminal GST; dsDNA, one strand shown. An outline of the steps:
as §1

Assay [12] concerns the target HSF1 (Homo sapiens, UniProt Q00613 1-529). The conditions noted are these: protein: recombinant; tags: N-terminal GST; chain copies: 3; dsDNA, one strand shown. In short, it runs like this: as §1
For assay [13], the target named is T8, SPIC (Homo sapiens, UniProt Q8N5J4 1-248).
T8 sequence: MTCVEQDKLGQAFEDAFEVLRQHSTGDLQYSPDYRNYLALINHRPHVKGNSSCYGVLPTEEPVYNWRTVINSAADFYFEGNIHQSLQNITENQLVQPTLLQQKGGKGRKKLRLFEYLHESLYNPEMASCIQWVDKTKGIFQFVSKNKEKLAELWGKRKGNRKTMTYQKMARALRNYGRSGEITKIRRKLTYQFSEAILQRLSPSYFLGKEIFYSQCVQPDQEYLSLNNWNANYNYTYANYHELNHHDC
The conditions noted are these: protein: recombinant; tags: N-terminal GST; dsDNA, one strand shown. An outline of the steps:
as §1

Assay [14] addresses ELF4 (Homo sapiens, UniProt Q99607 1-663). The conditions noted are these: protein: recombinant; tags: N-terminal GST; dsDNA, one strand shown. An outline of the steps:
as §1

For assay [15], the target named is T9, ELK4 (Homo sapiens, UniProt P28324-2 1-405).
T9 sequence: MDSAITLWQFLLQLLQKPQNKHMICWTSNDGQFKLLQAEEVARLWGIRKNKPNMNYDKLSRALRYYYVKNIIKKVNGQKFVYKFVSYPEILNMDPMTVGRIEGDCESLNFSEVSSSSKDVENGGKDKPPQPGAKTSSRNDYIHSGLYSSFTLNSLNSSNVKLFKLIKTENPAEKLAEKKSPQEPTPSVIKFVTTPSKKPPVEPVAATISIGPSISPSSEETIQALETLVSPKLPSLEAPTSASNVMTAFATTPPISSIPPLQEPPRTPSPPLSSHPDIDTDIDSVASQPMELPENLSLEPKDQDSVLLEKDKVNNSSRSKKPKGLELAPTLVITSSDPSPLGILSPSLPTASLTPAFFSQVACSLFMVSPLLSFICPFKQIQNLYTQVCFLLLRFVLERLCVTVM
The conditions noted are these: protein: recombinant; tags: N-terminal GST; dsDNA, one strand shown. An outline of the steps:
as §1

Assay [16] deals with T10, ETV2 (Homo sapiens, UniProt O00321 1-342).
T10 sequence: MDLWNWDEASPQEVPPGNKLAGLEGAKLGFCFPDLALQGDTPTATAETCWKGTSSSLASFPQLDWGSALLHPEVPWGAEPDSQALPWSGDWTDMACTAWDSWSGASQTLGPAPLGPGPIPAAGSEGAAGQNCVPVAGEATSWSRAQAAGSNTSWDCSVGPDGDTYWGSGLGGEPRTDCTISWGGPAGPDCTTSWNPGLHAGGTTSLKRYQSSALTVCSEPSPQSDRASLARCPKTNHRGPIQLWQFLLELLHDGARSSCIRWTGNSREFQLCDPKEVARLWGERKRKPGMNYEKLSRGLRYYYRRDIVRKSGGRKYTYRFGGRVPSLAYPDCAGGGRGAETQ
The conditions noted are these: protein: recombinant; tags: N-terminal GST; dsDNA, one strand shown. An outline of the steps: as §1

Assay [17] deals with ETV1 (Homo sapiens, UniProt P50549 1-477). The conditions noted are these: protein: recombinant; tags: N-terminal GST; dsDNA, one strand shown. In short, it runs like this:
as §1

Sequence of SPIB (Q01892 whole entry): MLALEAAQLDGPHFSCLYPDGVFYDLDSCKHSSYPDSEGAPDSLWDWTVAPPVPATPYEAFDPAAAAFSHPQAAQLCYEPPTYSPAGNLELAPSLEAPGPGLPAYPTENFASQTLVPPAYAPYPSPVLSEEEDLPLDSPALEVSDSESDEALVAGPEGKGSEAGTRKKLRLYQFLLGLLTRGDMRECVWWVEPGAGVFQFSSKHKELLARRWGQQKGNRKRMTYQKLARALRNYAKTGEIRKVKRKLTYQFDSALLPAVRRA
Sequence of ELF4 (Q99607 whole entry): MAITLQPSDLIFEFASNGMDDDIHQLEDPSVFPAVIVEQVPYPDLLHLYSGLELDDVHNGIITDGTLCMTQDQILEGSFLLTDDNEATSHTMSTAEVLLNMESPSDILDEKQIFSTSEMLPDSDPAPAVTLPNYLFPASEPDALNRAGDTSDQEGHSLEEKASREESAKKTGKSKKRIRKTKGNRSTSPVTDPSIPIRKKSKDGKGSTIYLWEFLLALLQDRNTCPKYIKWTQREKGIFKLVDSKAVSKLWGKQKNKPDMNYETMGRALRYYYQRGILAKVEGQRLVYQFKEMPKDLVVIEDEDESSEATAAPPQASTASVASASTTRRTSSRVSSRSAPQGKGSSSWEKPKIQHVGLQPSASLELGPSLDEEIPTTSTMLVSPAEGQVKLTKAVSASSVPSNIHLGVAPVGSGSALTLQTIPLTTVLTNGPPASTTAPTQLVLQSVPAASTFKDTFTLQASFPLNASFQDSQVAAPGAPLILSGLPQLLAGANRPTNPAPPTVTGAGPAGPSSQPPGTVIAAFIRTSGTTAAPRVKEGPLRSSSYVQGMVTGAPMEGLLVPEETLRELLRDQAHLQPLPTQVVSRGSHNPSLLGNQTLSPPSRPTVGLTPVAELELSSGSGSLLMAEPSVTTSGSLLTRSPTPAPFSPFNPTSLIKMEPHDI
Sequence of ETV5 (P41161 whole entry): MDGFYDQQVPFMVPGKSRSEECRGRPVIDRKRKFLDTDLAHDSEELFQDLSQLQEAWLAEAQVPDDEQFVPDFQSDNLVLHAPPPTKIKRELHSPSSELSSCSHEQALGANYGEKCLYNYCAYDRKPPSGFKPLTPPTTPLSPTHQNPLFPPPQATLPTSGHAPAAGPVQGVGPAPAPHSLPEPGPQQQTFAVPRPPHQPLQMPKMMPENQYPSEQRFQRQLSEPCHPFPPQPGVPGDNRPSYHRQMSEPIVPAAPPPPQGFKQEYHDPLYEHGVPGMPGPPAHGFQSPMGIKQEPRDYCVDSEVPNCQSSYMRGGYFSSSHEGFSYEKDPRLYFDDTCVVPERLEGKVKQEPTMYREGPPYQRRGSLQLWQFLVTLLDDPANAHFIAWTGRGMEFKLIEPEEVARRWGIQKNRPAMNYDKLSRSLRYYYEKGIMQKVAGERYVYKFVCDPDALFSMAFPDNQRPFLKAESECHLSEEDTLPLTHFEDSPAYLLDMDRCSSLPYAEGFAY
Sequence of ELF1 (P32519 whole entry): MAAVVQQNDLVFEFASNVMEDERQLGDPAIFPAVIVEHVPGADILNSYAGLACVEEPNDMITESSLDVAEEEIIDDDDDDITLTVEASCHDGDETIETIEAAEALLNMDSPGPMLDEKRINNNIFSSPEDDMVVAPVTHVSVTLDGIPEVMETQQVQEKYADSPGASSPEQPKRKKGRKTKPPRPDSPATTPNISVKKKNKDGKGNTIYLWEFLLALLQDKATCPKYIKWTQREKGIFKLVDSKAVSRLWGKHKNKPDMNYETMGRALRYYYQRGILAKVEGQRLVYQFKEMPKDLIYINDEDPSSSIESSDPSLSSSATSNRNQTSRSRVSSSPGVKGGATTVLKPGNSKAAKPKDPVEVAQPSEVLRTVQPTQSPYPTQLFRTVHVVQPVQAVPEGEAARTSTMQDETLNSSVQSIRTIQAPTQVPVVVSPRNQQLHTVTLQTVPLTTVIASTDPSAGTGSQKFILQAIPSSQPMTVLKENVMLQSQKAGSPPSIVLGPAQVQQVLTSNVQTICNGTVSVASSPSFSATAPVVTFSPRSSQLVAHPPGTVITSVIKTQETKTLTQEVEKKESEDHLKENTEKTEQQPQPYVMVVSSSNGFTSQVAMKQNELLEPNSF
Sequence of HSF1 (Q00613 whole entry): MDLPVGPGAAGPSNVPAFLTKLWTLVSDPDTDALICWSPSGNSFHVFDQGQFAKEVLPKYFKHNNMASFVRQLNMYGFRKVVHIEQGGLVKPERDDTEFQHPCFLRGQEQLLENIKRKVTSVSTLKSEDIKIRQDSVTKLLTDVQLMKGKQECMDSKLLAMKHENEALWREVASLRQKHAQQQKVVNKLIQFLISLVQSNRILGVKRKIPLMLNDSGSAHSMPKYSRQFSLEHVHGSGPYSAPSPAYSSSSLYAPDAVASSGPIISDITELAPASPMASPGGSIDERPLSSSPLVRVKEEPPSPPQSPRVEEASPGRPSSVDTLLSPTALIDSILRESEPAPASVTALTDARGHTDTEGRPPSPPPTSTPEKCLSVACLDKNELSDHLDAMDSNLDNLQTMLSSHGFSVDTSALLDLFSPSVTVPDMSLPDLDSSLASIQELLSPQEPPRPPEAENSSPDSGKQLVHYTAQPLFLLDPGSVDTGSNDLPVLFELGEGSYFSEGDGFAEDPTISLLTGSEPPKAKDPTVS
Sequence of ETV1 (P50549 whole entry): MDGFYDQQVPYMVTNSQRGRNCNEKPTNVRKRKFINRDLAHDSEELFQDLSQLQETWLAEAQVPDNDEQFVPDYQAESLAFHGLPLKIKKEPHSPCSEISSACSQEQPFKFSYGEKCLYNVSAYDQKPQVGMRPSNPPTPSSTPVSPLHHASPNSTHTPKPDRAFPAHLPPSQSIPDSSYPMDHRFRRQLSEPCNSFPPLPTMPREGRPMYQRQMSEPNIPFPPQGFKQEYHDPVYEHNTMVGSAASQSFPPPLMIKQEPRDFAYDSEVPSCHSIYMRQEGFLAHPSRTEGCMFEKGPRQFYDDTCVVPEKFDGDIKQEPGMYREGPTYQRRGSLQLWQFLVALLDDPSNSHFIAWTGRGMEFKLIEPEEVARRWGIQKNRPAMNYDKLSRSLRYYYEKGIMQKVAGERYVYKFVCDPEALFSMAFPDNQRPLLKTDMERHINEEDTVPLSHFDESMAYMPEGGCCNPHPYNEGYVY

In the case of TGTAGC, the binding signal was 1.1 fold enrichment (6-mer frequency, TF over GST control) in assay [1]; 1.16 fold enrichment (6-mer frequency, TF over GST control) in [2]; 1.16 fold enrichment (6-mer frequency, TF over GST control) in [3]; 1.11 fold enrichment (6-mer frequency, TF over GST control) in assay [4]; 1.2 fold enrichment (6-mer frequency, TF over GST control) in assay [5]; 1.16 fold enrichment (6-mer frequency, TF over GST control) in assay [6]. Moreover, the binding signal in assay [7] was 1.17 fold enrichment (6-mer frequency, TF over GST control); in assay [8] it was 1.03 fold enrichment (6-mer frequency, TF over GST control); in assay [9] it was 1.27 fold enrichment (6-mer frequency, TF over GST control); in assay [10], 1.17 fold enrichment (6-mer frequency, TF over GST control); in assay [11], 1.24 fold enrichment (6-mer frequency, TF over GST control); in [12] it was 1.02 fold enrichment (6-mer frequency, TF over GST control). Further, the binding signal in [13] is 1.11 fold enrichment (6-mer frequency, TF over GST control); in assay [14], 1.26 fold enrichment (6-mer frequency, TF over GST control); in assay [15] it was 1.31 fold enrichment (6-mer frequency, TF over GST control); in [16] it was 1.24 fold enrichment (6-mer frequency, TF over GST control); in [17] it was 1.22 fold enrichment (6-mer frequency, TF over GST control).
